# From PubChem BioAssay (NCATS)
# Several values for one entry are separate records, joined by “and”; a condition that tells them apart may be missing. Equal entries are not always repeated. Values without a mark were called inactive. Results filed as inconclusive are left out. Entries that show only a call come without a potency. Activity calls are given as the source filed them. Unless noted, calls follow the shape of the dose curve; as a rule, active = well fitted curve in the direction sought with a large enough effect; inconclusive = small, poorly fitted or top-dose-only effect, or another doubt; inactive = no such curve, though single readings can be large; an effect the other way counts as inactive or inconclusive.
# Columns and labels:
# [1] = biological target: Voltage-gated inwardly rectifying potassium channel KCNH2 (Homo sapiens) (UniProt Q12809); assay: qHTS Assay for Small Molecule Inhibitors of the Human hERG Channel Activity (AID 588834);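 also: U2OS cells transduced with hERG by BacMam; top concentration of the series differs between compounds; lower thallium flux fluorescence means stronger hERG block; nearly all actives have a fitted effect of over 50% in size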
# Outline: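 Cells were infected with hERG-BacMam virus for 4 hrs at room temperature, grown overnight, then seeded at 2000/well. After dye loading and roughly 10 min compound treatment, thallium influx was triggered and fluorescence recorded.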
# [2] = biological target: Luciferin 4-monooxygenase (Photinus pyralis) (UniProt P08659); assay: Biochemical firefly luciferase enzyme assay for NPC (AID 624030); also: nearly all actives have a fitted effect of over 70% in size; also: potency is read from the fitted curve at half-maximal effect
# Outline: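 Counter-screen for direct inhibition of the luciferase enzyme by approved-drug library compounds, run at 10 nM enzyme in 50 mM Tris acetate (final). Luminescence was read within 5 min of enzyme-buffer addition and normalized to PTC124 versus DMSO (0%).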
# [3] = S16 Schwann cell viability assay (CellTiter-Glo assay) (AID 624031);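 also: native untransfected S16 rat Schwann cells; series mostly up to about 58 µM; nearly all actives have a fitted effect of over 70% in size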
# Outline: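 Counter-screen for cytotoxicity: parental S16 rat Schwann cells lacking the PMP22 reporters, treated 24 h with compound, viability from cellular ATP by CellTiter-Glo luminescence, normalized to DMSO (0%) and no-cell wells.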
# [4] = S16 Schwann cell PMP22 intronic element firefly luciferase assay (AID 624032); also: series mostly up to about 58 µM; nearly all actives have a fitted effect of over 30% in size
# Outline: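 Rat S16 Schwann cells stably carrying a PMP22 intronic element-driven Fluc reporter were seeded overnight, then exposed to compounds for 24 h at 37 °C. Luminescence was normalized to PTC124 (positive control) and DMSO (0% activity).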
# [5] = S16 Schwann cell PMP22 intronic element beta-lactamase assay (AID 624044; calls by dose curve; also: nearly all actives have a fitted effect of over 15% in size)
# Outline: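 Beta-lactamase reporter under a PMP22 intronic regulatory element in stable S16 rat Schwann cells; 24 h compound exposure. 460 nm blue signal normalized between DMSO (0%) and potassium clavulanate, with 535 nm FRET tracking viability; curves classed by r2 and response.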
# [6] = qHTS assay for small molecule agonists of the antioxidant response element (ARE) signaling pathway (AID 651741; active = well fitted activation curve with a large enough effect in the signal ratio; the % refers to the signal ratio)
# Outline: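 Reporter: beta-lactamase under ARE, stably in HepG2. Exposure: 16 h, 37 C, compounds delivered in DMSO by pin tool after 5 h cell preincubation. Readout: FRET substrate fluorescence after 2 h at RT.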
# [7] = qHTS assay for small molecule activators of the p53 signaling pathway (AID 651743; active = well fitted activation curve with a large enough effect in the signal ratio, not every such curve was filed as active; the % refers to the signal ratio; also: series mostly up to about 92 µM); conditions: HCT-116 p53RE-bla, beta-lactamase FRET ratio, 16 h; hits give high values
# Outline: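 Agonist-mode quantitative HTS in HCT-116 cells carrying a p53-response-element beta-lactamase reporter; 16 h compound treatment at 37 C, then FRET substrate loading for 2 h at room temperature and fluorescence read.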
# [8] = qHTS assay for small molecule activators of the nuclear factor-kappa B (NF-kB) signaling pathway (AID 651749; active = well fitted activation curve with a large enough effect in the signal ratio; the % refers to the signal ratio; also: series mostly up to about 77 µM); conditions: NF-kB-bla ME-180 cells, beta-lactamase FRET ratio, 16 h; hits give high values
# Outline: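 Human ME-180 cervical cells with an NF-kB-bla construct; compounds added via 23 nL pin transfer, DMSO as vehicle; incubation 16 hr. Reporter activity measured by FRET disruption.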
# [9] = qHTS assay for small molecule disruptors of the mitochondrial membrane potential - 1 hr assay (AID 651754; calls by dose curve; also: nearly all actives have a fitted effect of over 35% in size)
# Outline: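 Mitochondrial potential in living HepG2 cells after 1 hr compound treatment at 37C was read with Mito-MPS dye added for a further 30 min. Red aggregate and green monomer fluorescence were measured; loss of potential leaves dye as cytoplasmic monomers.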
# [10] = qHTS assay for small molecule disruptors of the mitochondrial membrane potential - 5 hr assay (AID 651755; calls by dose curve; also: nearly all actives have a fitted effect of over 40% in size)
# Outline: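 Seed HepG2 overnight, add compound, incubate 5 hr at 37C and 5% CO2, stain 30 min with Mito-MPS, then measure monomer (490/535 nm) and aggregate (540/590 nm) fluorescence.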
# [11] = biological target: Tumor necrosis factor (Homo sapiens) (UniProt P01375); assay: qHTS assay to identify small molecules that stimulate Tumor Necrosis Factor-alpha (TNF-alpha) secretion (AID 651757; active = well fitted curve in the direction sought with a large enough effect in the signal ratio; the % refers to the signal ratio)
# Outline: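 Secreted TNF-alpha quantified by TR-FRET sandwich of two labeled anti-TNF-alpha antibodies, incubated 3 hr at room temperature. Preceded by 17 hr, 37 C compound treatment of THP-1 cells at 3000 cells/well.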
# [12] = qHTS assay for environmental chemicals that activate the Aryl hydrocarbon Receptor (AhR) signaling pathway (AID 651777); conditions: 1A2-DRE human hepatoma cells, luciferase, 24 h; hits give high values; also: nearly all actives have a fitted effect of over 15% in size
# Outline: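 Quantitative HTS in stably transfected human liver-derived cells whose luciferase gene sits downstream of the CYP1A2 promoter and dioxin response element. After 24 hr exposure at 37 C, One-Glo luminescence was measured.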
# [13] = biological target: Peroxisome proliferator-activated receptor alpha (Homo sapiens) (UniProt Q07869); assay: qHTS assay for small molecule agonists of the peroxisome proliferator-activated receptor alpha (PPARalpha) signaling pathway (AID 651778); conditions: PathHunter PPARalpha complementation, chemiluminescence, 6 h; max response: hits give high values
# Outline: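 Cells plated at 2,000/well and held overnight at 37 C, 5% CO2, then compound added by pin tool for 6 hr; after PathHunter detection reagent and 60 min at room temperature, chemiluminescence from enzyme complementation was read.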
# [14] = biological target: Nuclear receptor ROR-gamma (Homo sapiens) (UniProt P51449); assay: qHTS assay for small molecule antagonists of the retinoid-related orphan receptor gamma (ROR-gamma) signaling pathway (AID 651802);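 also: CHO cells with doxycycline-induced ROR-gamma expression; luciferase reporter luminescence driven by ROR response element; series mostly up to about 92 µM; nearly all actives have a fitted effect of over 60% in size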
# Outline: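 Luminescence (One-Glo, 30 min RT) measured 16 h after compound addition and doxycycline induction at 37C. Reporter: RORE-luciferase under TET-inducible ROR-gamma in CHO cells.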
# [15] = qHTS assay to identify small molecules that stimulate interleukin-8 (IL-8) secretion (AID 651758; active = well fitted activation curve with a large enough effect in the signal ratio; the % refers to the signal ratio)
# Outline: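 Quantitative HTS in THP-1 monocytic cells at 2000 cells per well, with 16 hrs compound incubation at 37 C. IL-8 in the medium was then quantified by HTRF immunoassay, read after 1-3 hrs at room temperature.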
# Chain of Luciferin 4-monooxygenase (Photinus pyralis) (P08659 whole entry, looked up): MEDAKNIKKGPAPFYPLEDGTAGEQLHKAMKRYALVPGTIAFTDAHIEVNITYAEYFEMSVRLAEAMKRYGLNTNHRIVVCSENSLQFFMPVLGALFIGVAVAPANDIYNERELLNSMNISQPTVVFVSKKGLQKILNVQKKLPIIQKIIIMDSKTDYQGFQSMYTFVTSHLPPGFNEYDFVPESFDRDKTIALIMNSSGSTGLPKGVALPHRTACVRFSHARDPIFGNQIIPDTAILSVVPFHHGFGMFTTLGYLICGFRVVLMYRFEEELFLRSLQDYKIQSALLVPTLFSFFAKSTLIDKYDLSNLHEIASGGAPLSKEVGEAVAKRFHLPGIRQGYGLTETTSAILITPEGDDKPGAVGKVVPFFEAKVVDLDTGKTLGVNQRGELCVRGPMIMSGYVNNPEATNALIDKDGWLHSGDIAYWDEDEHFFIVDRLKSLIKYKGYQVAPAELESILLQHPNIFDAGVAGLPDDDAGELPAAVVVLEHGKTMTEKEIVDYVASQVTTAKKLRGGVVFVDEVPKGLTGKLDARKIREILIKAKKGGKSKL
# Chain of Nuclear receptor ROR-gamma (Homo sapiens) (P51449 whole entry, looked up): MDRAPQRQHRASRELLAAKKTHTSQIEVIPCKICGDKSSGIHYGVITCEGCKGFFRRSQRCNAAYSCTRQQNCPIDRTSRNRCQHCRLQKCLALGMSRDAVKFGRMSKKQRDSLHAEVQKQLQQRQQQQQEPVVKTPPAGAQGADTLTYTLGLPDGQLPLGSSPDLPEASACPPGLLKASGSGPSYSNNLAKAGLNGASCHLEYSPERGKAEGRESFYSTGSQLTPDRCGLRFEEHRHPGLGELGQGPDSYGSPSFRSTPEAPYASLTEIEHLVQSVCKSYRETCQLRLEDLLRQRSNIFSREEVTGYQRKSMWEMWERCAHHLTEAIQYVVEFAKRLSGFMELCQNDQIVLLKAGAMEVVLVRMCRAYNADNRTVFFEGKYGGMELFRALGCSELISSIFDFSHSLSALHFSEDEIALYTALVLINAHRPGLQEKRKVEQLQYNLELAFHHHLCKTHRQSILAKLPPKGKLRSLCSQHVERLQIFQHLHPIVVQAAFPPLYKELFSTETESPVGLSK
# Chain of Tumor necrosis factor (Homo sapiens) (P01375 whole entry, looked up): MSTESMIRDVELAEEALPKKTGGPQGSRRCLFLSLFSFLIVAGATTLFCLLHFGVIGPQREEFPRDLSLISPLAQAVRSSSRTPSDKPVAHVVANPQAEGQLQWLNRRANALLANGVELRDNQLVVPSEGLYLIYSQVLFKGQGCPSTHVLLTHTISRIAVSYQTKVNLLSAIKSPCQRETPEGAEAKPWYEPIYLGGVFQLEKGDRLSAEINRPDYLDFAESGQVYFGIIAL
# Chain of Voltage-gated inwardly rectifying potassium channel KCNH2 (Homo sapiens) (Q12809 whole entry, looked up): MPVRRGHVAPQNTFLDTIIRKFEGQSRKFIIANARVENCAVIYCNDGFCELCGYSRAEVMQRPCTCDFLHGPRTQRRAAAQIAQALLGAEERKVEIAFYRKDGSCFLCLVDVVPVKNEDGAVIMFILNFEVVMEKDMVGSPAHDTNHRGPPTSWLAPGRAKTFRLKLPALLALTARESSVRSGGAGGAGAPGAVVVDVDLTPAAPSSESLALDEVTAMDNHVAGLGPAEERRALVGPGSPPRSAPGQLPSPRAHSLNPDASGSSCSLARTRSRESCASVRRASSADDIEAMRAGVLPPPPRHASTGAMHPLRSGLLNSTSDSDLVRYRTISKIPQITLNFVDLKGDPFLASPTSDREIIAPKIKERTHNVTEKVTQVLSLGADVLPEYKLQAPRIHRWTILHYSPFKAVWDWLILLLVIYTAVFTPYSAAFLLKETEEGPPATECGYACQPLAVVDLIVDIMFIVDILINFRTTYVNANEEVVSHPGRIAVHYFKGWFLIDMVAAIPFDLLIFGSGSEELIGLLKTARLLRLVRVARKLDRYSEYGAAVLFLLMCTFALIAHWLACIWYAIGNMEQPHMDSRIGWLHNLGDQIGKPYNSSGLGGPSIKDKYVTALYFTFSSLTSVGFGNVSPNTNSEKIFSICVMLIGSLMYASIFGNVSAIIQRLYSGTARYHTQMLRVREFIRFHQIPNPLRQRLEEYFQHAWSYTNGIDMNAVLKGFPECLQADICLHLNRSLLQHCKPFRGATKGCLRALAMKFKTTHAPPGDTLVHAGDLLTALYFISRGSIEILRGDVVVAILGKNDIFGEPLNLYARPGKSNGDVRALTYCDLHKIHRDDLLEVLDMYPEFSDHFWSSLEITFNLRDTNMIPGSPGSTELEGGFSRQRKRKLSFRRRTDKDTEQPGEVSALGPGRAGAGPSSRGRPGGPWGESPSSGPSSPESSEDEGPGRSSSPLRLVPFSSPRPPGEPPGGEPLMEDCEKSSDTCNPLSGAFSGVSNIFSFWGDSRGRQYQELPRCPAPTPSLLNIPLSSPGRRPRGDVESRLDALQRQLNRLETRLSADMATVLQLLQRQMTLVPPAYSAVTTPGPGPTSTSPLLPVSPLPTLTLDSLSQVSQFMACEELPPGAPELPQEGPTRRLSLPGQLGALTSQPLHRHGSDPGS
# Chain of Peroxisome proliferator-activated receptor alpha (Homo sapiens) (Q07869 whole entry, looked up): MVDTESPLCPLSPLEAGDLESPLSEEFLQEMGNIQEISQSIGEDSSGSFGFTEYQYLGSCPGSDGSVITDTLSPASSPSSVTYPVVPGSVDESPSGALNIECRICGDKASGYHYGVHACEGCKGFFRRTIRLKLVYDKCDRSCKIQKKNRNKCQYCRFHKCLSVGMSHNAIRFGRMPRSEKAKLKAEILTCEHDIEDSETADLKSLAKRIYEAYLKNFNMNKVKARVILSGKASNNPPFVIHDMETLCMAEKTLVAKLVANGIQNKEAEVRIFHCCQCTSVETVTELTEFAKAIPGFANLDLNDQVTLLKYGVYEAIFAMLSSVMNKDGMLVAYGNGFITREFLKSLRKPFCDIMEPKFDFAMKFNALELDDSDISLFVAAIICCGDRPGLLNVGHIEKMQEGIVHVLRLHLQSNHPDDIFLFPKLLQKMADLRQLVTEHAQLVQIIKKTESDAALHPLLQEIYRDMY
smiles,measurement,setting,value
CCCOc1ccc2nc(NC(=O)OC)sc2c1,outcome,[1],inactive
same,Potency,[2],1.14 µM (active)
same,Potency,[3],inactive
same,Potency,[4],inactive
same,outcome,[5],inactive
COc1cc2c(c(OC)c1OC)-c1c(cc3c(c1OC)OCO3)C[C@@H](C)[C@](C)(O)C2,Potency,[2],inactive
CN(C)Cc1ccccc1,outcome,[1],inactive
same,Potency,[2],inactive
same,Potency,[6],inactive
same,activation,[7],-3.48%
same,activation,[8],0.946%
same,outcome,[9],inactive
same,outcome,[10],inactive
same,outcome,[11],inactive
same,activation,[12],-1.16%
same,max response,[13],-9.3%
same,outcome,[14],inactive
CN(C(=O)CO)c1c(I)c(C(=O)NCC(O)CO)c(I)c(C(=O)NCC(O)CO)c1I (configuration not stated),Potency,[2],inactive
CCC(=O)O,Potency,[2],inactive
CC1(S(=O)(=O)O)CC(=O)c2ccccc2C1=O (configuration not stated),Potency,[2],inactive
O=S(O)CO,Potency,[2],inactive
CCC(C)(C)OC(=O)N[C@@H](Cc1c[nH]c2ccccc12)C(=O)N[C@@H](CCSC)C(=O)N[C@@H](CC(=O)O)C(=O)N[C@@H](Cc1ccccc1)C(N)=O,Potency,[2],inactive
CCCCCCCCCCCCCCCCCC(=O)[O][Al],Potency,[2],inactive
O.O=C([O-])CC([S-])C(=O)[O-].[Au+].[Na+].[Na+] (configuration not stated),Potency,[2],inactive
CCCCCCCCCC(=O)O,outcome,[1],inactive
same,Potency,[2],inactive
same,Potency,[6],inactive
same,activation,[7],-0.571% and 9.23%
same,activation,[8],-1.38% and -1.03%
same,outcome,[11],inactive
same,max response,[13],5.25% and -0.468%
CS(=O)(=O)OCCCNCCCOS(C)(=O)=O,Potency,[2],inactive
CN[C@@H]1CCc2[nH]c3ccc(C(N)=O)cc3c2C1,Potency,[2],inactive
CCCCCCCCCCCCCCCC(=O)OCCC1CCN(CCCN2c3ccccc3Sc3ccc(S(=O)(=O)N(C)C)cc32)CC1,Potency,[2],inactive
COC(C)=O,outcome,[1],inactive
same,Potency,[2],inactive
same,Potency,[6],inactive
same,outcome,[11],inactive
same,outcome,[15],inactive
same,activation,[12],0.269%
same,max response,[13],6.49%
same,outcome,[14],inactive
CCCC(CCC)C(N)=O,Potency,[2],inactive
CCCCCCCCCCCCCCCC(=O)OC/C=C(C)/C=C/C=C(C)/C=C/C1=C(C)CCCC1(C)C,Potency,[2],inactive
O=S(O)CNc1ccc(S(=O)(=O)c2ccc(NCS(=O)O)cc2)cc1,Potency,[2],inactive
O=P(O)(O)C(Sc1ccc(Cl)cc1)P(=O)(O)O,Potency,[2],inactive
CC(CC(c1ccccc1)c1ccccc1)NC(C)(C)C (configuration not stated),Potency,[2],inactive
CC(CN(C)C)CN1c2ccccc2S(=O)(=O)c2ccccc21 (configuration not stated),Potency,[2],inactive
CCCC1([C@H](O)C/C=C/[C@H]2[C@H](O)CC(=O)[C@@H]2CCCCCCC(=O)OC)CCC1,Potency,[2],inactive
CCCCc1cc2c(=O)c(C(=O)OC)c[nH]c2cc1OCc1ccccc1,Potency,[2],inactive
C[C@H](/C=C/[C@H](C)C(C)(C)O)[C@H]1CC[C@H]2/C(=C/C=C3C[C@@H](O)C[C@H](O)C3)CCC[C@]12C,Potency,[2],inactive
O=C(O)CC(O)(CC(=O)O)C(=O)O,outcome,[1],inactive
same,Potency,[2],inactive
same,activation,[7],-3% and -0.0659% and -0.0181%
same,activation,[8],-0.675% and 0.892% and -1.06%
same,outcome,[9],inactive
same,outcome,[10],inactive
same,outcome,[11],inactive
same,outcome,[15],inactive
same,activation,[12],0.406% and -1.76% and 1.69%
same,max response,[13],-3.03% and 0.0721% and -1.17%
same,outcome,[14],inactive
